Screens (PubChem)
HSP90 inh = HSP90 inhibitors, primary screen, cell lysate, luminescence | AID 1789, 2009 | Heat shock protein HSP 90 (rabbit reticulocyte lysate; luciferase refolding) | 290,000 tested, 0.91% active | inhibition, % at 5.6 µM | Rabbit reticulocyte lysate, luciferase refolding luminescence, 3 h;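 active means inhibition above the screen-wide mean plus 3 SD, computed separately per campaign, cut at about 16% in these data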;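 further: inhibitors lower the luminescence because luciferase stays unfolded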
HSF-1 act = HSF-1 activators, primary screen, NIH3T3-HGL cells, MG132 stress, luminescence, single point; NIH3T3-HGL HSF-1 luciferase reporter, 8 h; 100% = twice DMSO control signal; activation, % at 9 µM; 300,000 tested, 1.7% active; AID 504408, 2011;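 active means mean replicate activation of at least 50% with a set share of replicates each reaching 50%; inconclusive means only one of those two conditions met; inactive means mean below 50% and too few replicates reaching it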
HIF activator = HIF pathway transcriptional activators, primary screen, cell-based, U2OS HRE-luciferase, luminescence; U2OS HRE-luciferase reporter; normalized: DMSO 0%, desferrioxamine 100%; activation, % at 7.5 µM (by protocol); 300,000 tested, 0.32% active; AID 1910, 2009;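 active means mean activation of at least 10% of the iron chelator positive control signal, with at least half of replicates also reaching 10%; inconclusive means mean and replicate majority disagree about reaching 10%; inactive means mean and most replicates under 10%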
ARNT TACC3 PPI = disruptors of ARNT/TACC3 protein interaction, primary screen, biochemical, AlphaScreen, single concentration; Transforming acidic coiled-coil-containing protein 3 (Homo sapiens), Q9Y6A5; AlphaScreen His-ARNT PAS-B/GST-TACC3 binding, luminescence; TACC3 fragment carries E629A point mutation; inhibition, % at 9.99 µM; 390,000 tested, 0.66% active;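 active means mean inhibition of replicates at least 50% and at least half of replicates each reaching 50%; inconclusive means half or more replicates reach 50% but mean below 50%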
HSF1 inhib = HSF1 inhibitors in luciferase reporter cells, primary screen, cell-based, NIH3T3, luminescence | NIH3T3-HGL HSE-luciferase, MG132-induced, luminescence 8 h; hits give low values | activity change, negative = inhibition, % at 7.5 µM (by protocol) | 300,000 tested, 0.77% active | AID 2098, 2009;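 active means more than half of replicate wells show activity change below -50%, luminescence cut by over half; inconclusive means some wells, but at most half, below -50%; inactive means no replicate well below -50%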;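 further: luciferase reports HSF-1 transcriptional activity via heat shock element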
HSP90 confirm = HSP90 inhibitors, confirmation, cell lysate, luminescence | shares compounds with HSP90 inh | rabbit reticulocyte lysate, luciferase refolding luminescence, 3 h | inhibition, % at 5.9 µM | 2,300 tested, 64% active | AID 1846, 2009; in the data active means inhibition above about 18%
luciferase ctr = firefly luciferase inhibitors, HSP90 counter-screen, confirmation, artefact control for HSP90 inhibitor project, biochemical, luminescence, triplicate | AID 1847, 2009 | purified native firefly luciferase | 2,300 tested, 48% active | shares compounds with HSP90 inh | inhibition, % at 5.9 µM;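 active means inhibition above the mean inhibition of all tested sample wells plus 3 SD, cut at about 10% in these data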
Target sequence (P08659 whole entry, looked up): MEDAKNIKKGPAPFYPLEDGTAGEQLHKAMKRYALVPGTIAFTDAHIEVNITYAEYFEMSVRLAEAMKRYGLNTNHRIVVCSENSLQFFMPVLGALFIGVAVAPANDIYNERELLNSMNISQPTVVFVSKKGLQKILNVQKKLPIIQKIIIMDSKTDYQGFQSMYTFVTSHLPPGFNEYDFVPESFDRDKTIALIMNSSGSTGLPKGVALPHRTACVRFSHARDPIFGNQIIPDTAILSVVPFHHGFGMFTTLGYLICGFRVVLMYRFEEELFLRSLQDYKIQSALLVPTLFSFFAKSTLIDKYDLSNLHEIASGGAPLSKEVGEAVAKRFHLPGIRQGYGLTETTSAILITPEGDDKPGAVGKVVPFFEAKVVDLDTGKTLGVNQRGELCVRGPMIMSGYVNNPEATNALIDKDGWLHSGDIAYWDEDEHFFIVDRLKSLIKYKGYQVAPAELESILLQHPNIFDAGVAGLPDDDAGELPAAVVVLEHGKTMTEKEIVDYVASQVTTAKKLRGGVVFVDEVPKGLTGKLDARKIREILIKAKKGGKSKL
Each line names hits and unclear results; the compound was inactive in the other large screens (follow-up assays come after a bar, where shown). Compounds with a hit are over-represented: about 3.1% of the library has one in this group of screens.

COCCOC(=O)N1C(=O)[C@@]2(c3cc(C#Cc4ccc(OC)cc4)ccc31)[C@H](C(=O)NC[C@H](O)c1ccccc1)[C@H]1C(=O)O[C@H](c3ccccc3)[C@H](c3ccccc3)N1[C@@H]2c1ccc(O)cc1	none (no result: HSP90 inh, HSF-1 act, HIF activator, HSF1 inhib)
CC(C)Cc1cc(C(=O)Nc2cccc(O)c2)no1	HSP90 inh 39 (no result: ARNT TACC3 PPI) | HSP90 confirm 71 | luciferase ctr 65
N/C(=N\OC(=O)c1ccccc1)c1ccccn1	HSP90 inh 58, HSF1 inhib -65 (no result: ARNT TACC3 PPI) | HSP90 confirm 38 | luciferase ctr 87
Cc1ccc(C(=O)N(CCCN(C)C)c2nc3ccc(Cl)cc3s2)cc1C	none
CC(C)NC(=O)N(C)C[C@@H]1Oc2cc(C#C[C@H](C)O)ccc2S(=O)(=O)N([C@@H](C)CO)C[C@@H]1C	none (no result: HSP90 inh, HSF-1 act, HIF activator, HSF1 inhib)
CCOC(=O)COc1ccc2nsnc2c1	none
C[C@@H](NC(=O)C[C@@H]1C[C@H]2c3cc(NC(=O)CN(C)C)ccc3O[C@H]2[C@@H](CO)O1)c1ccccc1	none (no result: HSP90 inh, HSF-1 act, HIF activator, HSF1 inhib)
Cc1ccc2c(c1)Cc1nc3ccccc3nc1-2	HSP90 inh 26.8 | HSP90 confirm 70.9 | luciferase ctr 62.6
COc1ccc(-n2c(COc3cccc4ccccc34)nnc2SCC(=O)NCc2ccco2)cc1	none (no result: ARNT TACC3 PPI)
N#CCC(=O)N/N=C\c1cccc(OC/C=C/c2ccccc2)c1	HSP90 inh 21.4 | HSP90 confirm 26.1 | luciferase ctr inactive
Cc1ccc2c(c1)/C(=C/c1ccccc1F)C(=O)N2	none
Cc1ccc(C)c(N(C(=O)c2csnn2)C(C(=O)NC2CCCC2)c2ccncc2)c1 (stereo not drawn)	none
CC(C)CC#Cc1cnc2c(c1)C(=O)N([C@H](C)CO)C[C@H](C)[C@H](CN(C)Cc1cccc(F)c1)O2	none (no result: HSP90 inh, HSF-1 act, HIF activator, HSF1 inhib)
COc1ccc(NC(=O)/C(C#N)=C\c2ccc(-c3cccc(C(=O)O)c3C)o2)cc1	HSP90 inh 32 | HSP90 confirm 28 | luciferase ctr inactive
CCc1ccc(CNCc2ccc(OCC(O)CN(C)Cc3ccccc3)cc2)nc1 (stereo not drawn)	none
COc1ccc(NC(=O)c2ccccn2)cc1	HSP90 inh 35.0 | HSP90 confirm 64.2 | luciferase ctr 46.7
COc1cccc(-c2c(C(=O)N/N=C(\C)c3ccco3)nnn2-c2nonc2N)c1	none
O=C(O)c1ccc(Cn2cc(/C=C\[N+](=O)[O-])c3ccccc32)o1	HSP90 inh 43 | HSP90 confirm inactive | luciferase ctr inactive
Cc1cc(-c2csc(NC(=O)c3cc4ccccc4o3)n2)c(C)n1C	HSP90 inh 41 | HSP90 confirm 34 | luciferase ctr inactive
O=C(Cc1ccccc1)N1C[C@@H]2[C@H](c3ccccc31)[C@H](CO)N2C(=O)C1CC1	none (no result: HSP90 inh, HSF-1 act, HIF activator, HSF1 inhib)
Cc1nn(C(C)(C)C)c(C)c1/C=N/OC(=O)Nc1ccc(Cl)c(Cl)c1	HSP90 inh 78.3, HSF1 inhib -95.3 | HSP90 confirm 85.9 | luciferase ctr 84.9
COc1ccc(N=CC2=C(O)c3ccccc3C2=O)cc1	HSP90 inh 28.9 | HSP90 confirm 76.8 | luciferase ctr 79.7
O=C(Nc1ccc([N+](=O)[O-])cc1)c1ccc(S(=O)(=O)N2CCCC2)cc1	none
CCc1nnc(N/N=C/c2ccccc2F)n1N	HSP90 inh 79.8, HSF-1 act 58.9 | HSP90 confirm inactive | luciferase ctr inactive
C[C@H](CO)N1C[C@H](C)[C@H](CN(C)C(=O)Nc2ccc(C(F)(F)F)cc2)OCCCC[C@H](C)Oc2ccc(NC(=O)Nc3ccc(C(F)(F)F)cc3)cc2C1=O	none (no result: HSP90 inh, HSF-1 act, HIF activator, HSF1 inhib)
CNC[C@H]1Oc2ccc(NC(=O)Nc3ccc(OC)cc3)cc2CC(=O)N([C@H](C)CO)C[C@@H]1C	none (no result: HSP90 inh, HSF-1 act, HIF activator, HSF1 inhib)
CCOc1ccc2nc(NC(=O)c3ccco3)sc2c1	HSP90 inh 39 | HSP90 confirm 51 | luciferase ctr 45
Cc1ccc(NC(=O)c2ccc3c(c2)OCCO3)cc1	HSP90 inh 19.9 | HSP90 confirm 51.3 | luciferase ctr 45.3
O=C(O)C1C2C=CC(C2)C1C(=O)Nc1cccc(C(=O)N2CCCCC2)c1 (stereo not drawn)	HSP90 inh 30 | HSP90 confirm inactive | luciferase ctr inactive
CCCC(=O)N1CCN(c2ccc(NC(=O)c3ccc(Br)o3)cc2)CC1	none
O=C(NCc1ccc2c(c1)OCO2)c1cc(-c2ccccc2Cl)on1	none
CCOc1ccc(C(=O)O/N=C(\N)c2ccccn2)cc1	HSP90 inh 82, HSF1 inhib -80 | HSP90 confirm 82 | luciferase ctr 91
COc1ccc(CN(C)C[C@H]2Oc3ccc(NC(=O)C4CCCCC4)cc3CC(=O)N([C@H](C)CO)C[C@@H]2C)cc1	none (no result: HSP90 inh, HSF-1 act, HIF activator, HSF1 inhib)
O=C(Nc1ccc2c(c1)nc1n2CCSC1)c1ccco1	HSP90 inh 35 | HSP90 confirm 45 | luciferase ctr 20
CCC(=O)Nc1ccc(NC(=O)c2ccccn2)cn1	none
CO[C@H]1CN(C)C(=O)c2ccc(NC(=O)C3CC3)cc2OC[C@H](C)N(C(=O)c2ccncc2)C[C@H]1C	none (no result: HSP90 inh, HSF-1 act, HIF activator, HSF1 inhib)
COc1cc(NCCCCCCCN)c2ncccc2c1	HSP90 inh 80.5 | HSP90 confirm inactive | luciferase ctr inactive
CCOC(=O)c1csc(NC(=O)c2ccccc2)n1	none
Nc1nc(SCc2ccc(Cl)cc2Cl)ns1	none
O=C1N=C(N2CCCC2)S/C1=C\C=C\c1ccccc1	HSP90 inh 36, HSF1 inhib -76 | HSP90 confirm 56 | luciferase ctr 54
COc1ccc(S(=O)(=O)N(C)C[C@H]2OCc3cnnn3CCCC(=O)N([C@@H](C)CO)C[C@@H]2C)cc1	none (no result: HSP90 inh, HSF-1 act, HIF activator, HSF1 inhib)
COC(=O)N1C(=O)[C@](c2ccccc2)(C(C)C)N1C(=O)OC	HSP90 inh 31.1 | HSP90 confirm inactive | luciferase ctr inactive
CCOC(=O)c1c(C)[nH]c(C2=NNC(=NC3CC3)SC2)c1C	HSP90 inh 54.7 | HSP90 confirm 84.0 | luciferase ctr 75.3
COCCNC(=O)C[C@H]1CC[C@@H]2[C@@H](COc3ccc(NC(=O)Cc4ccccc4)cc3C(=O)N2C)O1	none (no result: HSP90 inh, HSF-1 act, HIF activator, HSF1 inhib)
C[C@@H](O)C#Cc1cnc2c(c1)C(=O)N([C@@H](C)CO)C[C@H](C)[C@@H](CN(C)CC1CCOCC1)O2	none (no result: HSP90 inh, HSF-1 act, HIF activator, HSF1 inhib)
C[C@H]1CN([C@@H](C)CO)C(=O)Cc2cc(NC(=O)Nc3ccc(C(F)(F)F)cc3)ccc2O[C@H]1CN(C)S(=O)(=O)c1ccccc1	none (no result: HSP90 inh, HSF-1 act, HIF activator, HSF1 inhib)
COc1cccc(Nc2nc(-c3sc(NC(=O)c4ccccc4)nc3C)cs2)c1	HSP90 inh 44.9 | HSP90 confirm inactive | luciferase ctr inactive
